# E coli Lon inh = inhibitors of E. coli Lon protease. 360,000 compounds, 0.42% hits. P0A9M0. purified E. coli Lon protease, fluorescence polarization. AID 602123. inhibition, % at 7.94 µM; in the data active = inhibition above about 13%, passing the limit was not always enough
# GLD-1 TGE inh = GLD-1-TGE RNA interaction inhibition (C. elegans). Q17339. purified GLD-1 + fluorescein TGE RNA, fluorescence polarization. inhibition, % at 5.96 µM. 320,000 compounds, 0.44% hits. AID 2280;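 active = percent inhibition above a per-plate cutoff, the plate mean of test compounds plus 3 SD, cut at about 30% in these data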
# Target sequence (Q17339 whole entry, looked up): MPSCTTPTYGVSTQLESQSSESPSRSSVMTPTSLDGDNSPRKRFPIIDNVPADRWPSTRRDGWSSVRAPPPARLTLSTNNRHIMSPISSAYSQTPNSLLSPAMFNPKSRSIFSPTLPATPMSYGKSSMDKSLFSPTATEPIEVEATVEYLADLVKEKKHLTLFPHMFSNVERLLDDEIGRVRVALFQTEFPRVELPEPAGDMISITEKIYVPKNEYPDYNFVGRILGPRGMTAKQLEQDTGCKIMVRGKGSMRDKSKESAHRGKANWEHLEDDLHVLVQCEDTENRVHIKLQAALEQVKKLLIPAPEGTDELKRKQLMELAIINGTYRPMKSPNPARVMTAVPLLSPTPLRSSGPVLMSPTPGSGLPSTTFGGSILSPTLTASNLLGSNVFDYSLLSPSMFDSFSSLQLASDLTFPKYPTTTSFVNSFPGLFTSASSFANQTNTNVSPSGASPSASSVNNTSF
# BCLXL inh = blocks human Bcl-xL binding to Bim BH3 peptide | inhibition, % at 10.9 µM | 320,000 compounds, 0.7% hits | Q07817 | GST-Bcl-xL / FITC-Bim BH3 peptide fluorescence polarization | AID 2129;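 active = inhibition above the mean of all tested compounds plus 3 SD, cutoff set per campaign, cut at about 30% in these data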;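 note: inhibitors lower millipolarization by displacing the labeled peptide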
# RTF Ca sens inh = cardiac RTF calcium desensitization; IANBD-labeled cardiac RTF, Ca2+ fluorescence; inhibition, % at 7.15 µM; 340,000 compounds, 0.12% hits; AID 493244;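 active = inhibition above the mean inhibition of all tested compounds plus 3 SD, cut at about 17% in these data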;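 note: assay run at fixed EC70 calcium of 1.6 mM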
# cardiac RTF act = cardiac RTF calcium sensitization | P19429+P45379 | IANBD-labeled TnC RTF fluorescence at EC20 calcium; 0% EC20 calcium, 100% full calcium | activation, % at 7.2 µM | 340,000 compounds, 0.24% hits | AID 493008;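 active = activation above the mean over all tested compounds plus 3 SD, cut at about 30% in these data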;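 note: rise in fluorescence read as greater calcium sensitivity of cardiac thin filaments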
# GLD1 RNA confirm = confirmation of C. elegans GLD-1 TGE RNA binding inhibitors | inhibition, % at 5.96 µM | shares compounds with GLD-1 TGE inh | 550 compounds, 10% hits | AID 2459 | GLD-1/FL-TGE RNA fluorescence polarization, biochemical;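 active = average inhibition across triplicates above the hit cutoff set in the primary screen, cut at about 32% in these data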
# A number is an active result; - = inactive; . = not tested or not shown; + = active, no number. Shown are actives, neighbours in structure and some others; about 1.2% of the full set was active somewhere.
SMILES,E coli Lon inh,GLD-1 TGE inh,BCLXL inh,RTF Ca sens inh,cardiac RTF act,GLD1 RNA confirm
O=C(NCc1ccncc1)c1cc(C(=O)C2CC2)c[nH]1,-,-,-,-,-,.
NC(=O)c1ccccc1NC(=O)/C=C/c1ccc(Cl)cc1,-,56.2,-,-,-,-
O=C(Nc1ccccc1)Nc1ccc(Cl)nc1Cl,-,35.6,-,-,-,-
COc1ccc(C2C=C(c3ccccc3)Nc3nnnn32)cc1 (stereo not given),-,-,-,-,-,.
N#C/C(=C\c1ccc(O)cc1)C(=O)NCc1ccccc1,-,-,-,-,-,.
COc1ccccc1CNCC(=O)Nc1ccc(N(C)C)cc1,-,50,71,-,-,-
CC1(C)CC(=O)C(C=Nc2cccnc2)=C(O)C1,-,-,-,-,-,.
O=C(Cc1cn(Cc2cccc(Cl)c2)c2ccccc12)N1CCCC1,-,53.8,-,-,-,-
Cc1cc2cc(OCC(=O)O)ccc2n1C,-,39.3,-,-,-,-
Cc1ccc(/C=C2/NC(=O)N(c3ccccc3)C2=O)o1,-,50,-,-,-,-
CCCn1c(C)cc(C(=O)CN2C(=O)c3cccc(N)c3C2=O)c1C,-,35.1,-,-,-,-
CCOC(=O)C1C(c2ccc3c(c2)OCO3)NC(=O)NC1(O)C(F)(F)F (stereo not given),-,32.8,59.8,-,-,-
COc1nnc(-c2ccc(C)c(S(=O)(=O)NCCO)c2)c2ccccc12,-,49.0,39.3,-,-,-
Cc1ccc(C(=O)NNC(=O)/C=C\C(=O)O)cc1,-,79.3,-,-,-,-
CN(c1ccccc1)c1nc(N)c([N+](=O)[O-])c(NCc2ccccc2)n1,-,-,-,-,-,.
COc1ccc(N2C(=O)CSC2c2cccc(OC)c2OC)cc1 (stereo not given),-,-,-,-,-,.
CCOC(=O)C1C(c2ccc(O)c(OC)c2)NC(=O)NC1(O)C(F)(F)F (stereo not given),-,-,-,-,-,.
O=S(=O)(c1ccc(N2CCOCC2)cc1)N1CCOCC1,-,-,-,-,-,.
O=C(Nc1nc2ccccc2n1Cc1ccccc1)c1ccco1,-,-,-,-,-,.
NC(=O)c1ccc(Nc2nc(C(N)c3ccccc3Cl)cs2)cc1 (stereo not given),-,.,.,.,.,.
CC(C)c1ccc(N2C(=O)/C(=C/N(C)C)SC2=S)cc1,-,74.0,+,-,-,-
NC(=O)/C(=C/c1ccco1)C(N)=S,-,49.7,86.2,-,-,-
CC(C)/C=C/C(=O)N1CCC(N2CCC(C(=O)NCc3ccccn3)CC2)CC1,-,34.9,-,-,-,-
Cn1c(=O)c2nc3ccccc3nc2n(C)c1=O,-,-,-,-,-,.
O=[N+]([O-])c1cc([N+](=O)[O-])c(Oc2ccc(Br)cc2Br)cc1NN1CCCCC1,-,100.4,-,-,-,-
SMILES,E coli Lon inh,GLD-1 TGE inh,BCLXL inh,RTF Ca sens inh,cardiac RTF act,GLD1 RNA confirm
CC1=CC(=O)c2c(O)ccc(O)c2C1=O,.,74.5,88.3,.,.,32.6
CCOC(=O)C1=C(O)c2ccccc2C(=O)/C1=C\c1ccc(CC)cc1,-,38,-,-,-,-
Cc1cccc(OCCNc2ccc([N+](=O)[O-])cn2)c1,-,32.5,-,-,-,-
c1ccc(Nc2cccc3ccccc23)cc1,-,-,.,-,-,.
COc1ccc(-c2c(-c3cc(OC)cc(OC)c3)n(C)c3ccc(Br)cc23)cc1,-,-,-,-,-,.
COC(=O)c1sc(NC(=S)NC(=O)c2cc(OC)c(OC)c(OC)c2)nc1C,-,-,-,-,-,.
Cc1ccc(/C=C2/NC(=O)N(Cc3ccccc3F)C2=O)o1,-,34,-,-,-,-
CC(=O)Nc1ccc(-c2csc(Nc3cccc(C)n3)n2)cc1,-,.,.,-,-,.
COc1ccc(CN2CC(=O)N3[C@H]4c5ccccc5OC[C@@H]4[C@H](c4ccccc4)[C@]3(C)C2=O)cc1,-,45,-,-,-,-
COc1cccc(/C=C/C(=C2/C(=O)N(c3ccccc3)N=C2C)c2ccc(Br)cc2)c1OC,-,-,-,-,-,.
CC(OC(=O)c1c[nH]c2ccccc12)C(=O)N1CCCC1 (stereo not given),-,-,-,-,-,.
COc1ccc(OC)c(N(CC(=O)NCc2ccncc2)S(C)(=O)=O)c1,-,-,-,-,-,.
Cc1cc2cc(CNC(=O)C(C)Oc3ccccc3)ccc2n1C (stereo not given),-,57.0,38.2,-,-,-
CCN(CC)S(=O)(=O)c1ccc(N2CCCC2)c(NS(=O)(=O)c2ccc(F)cc2)c1,-,34.1,-,-,-,56.8
COc1ccc(CN2CC(=O)N3[C@H]4c5cc(C)ccc5OC[C@@H]4[C@H](c4ccccc4)[C@]3(C)C2=O)cc1,-,33,.,-,-,-
O=C(N/N=C1/C(=O)c2cccc3cccc1c23)c1ccc(Cl)cc1,-,-,56.8,-,-,.
O=C1CSC(=S)N1/N=C/c1cc(Br)c(O)c(Br)c1,-,-,-,-,56,.
COC(=O)CN(c1nc(C)c(Br)c(OC)n1)S(=O)(=O)c1ccc(C)cc1,-,-,-,-,-,.
COc1ccc(CCNC(=O)c2ccc3nc(-c4ccco4)c(-c4ccco4)nc3c2)cc1OC,-,-,-,20,-,.
CCCCC1=CC2=C(c3ccco3)C(=O)C(C)(OC(=O)c3ccc(OC)cc3)C(=O)C2=CN1C1CCCCC1 (stereo not given),-,39.4,45.7,-,-,.
O=C(c1ccccc1Cl)N(Cc1ccc(Br)cc1)N1C(=O)CCC1=O,-,-,-,-,-,.
Cc1cc(NC(=O)/C=C/c2ccccc2Cl)n(-c2nc3ccccc3[nH]2)n1,-,34,-,-,-,-
COC(=O)C1=C(CCc2ccccc2)NC(=O)NC1c1ccc(C#N)cc1 (stereo not given),-,-,-,-,-,.
Cc1ccc[n+](-c2nc([O-])sc2/C=N/Nc2ccc([N+](=O)[O-])cc2)c1,-,39.0,41.6,-,-,39.2
NC(=O)C1CCCN(C(=O)CCCNC(=O)c2ccc(Cl)cc2)C1 (stereo not given),-,-,-,-,-,.
SMILES,E coli Lon inh,GLD-1 TGE inh,BCLXL inh,RTF Ca sens inh,cardiac RTF act,GLD1 RNA confirm
Cc1ccc(CNC(=O)c2cc3c(=O)n4ccccc4nc3n(Cc3ccco3)c2=N)cc1,-,-,-,-,-,.
O=C1NC(=S)N/C1=C/c1cc2c(cc1[N+](=O)[O-])OCO2,-,41.6,52.6,-,-,-
CC(C)Sc1nc(N2CCOCC2)c2c(c1C#N)CC(C)(C)N(C)C2,-,39.1,49.8,-,-,-
COc1ccc(C(NC(C)=O)c2cc(Cl)c3cccnc3c2O)cc1 (stereo not given),-,-,-,-,-,.
O=C(CN1CCN(c2ccccc2F)CC1)c1ccc(O)c(O)c1,-,.,.,-,-,.
Cc1cccc(-n2nnnc2SCC(=O)NCC2CCCO2)c1 (stereo not given),-,-,-,-,-,.
